The text below walks through data of ChEMBL document CHEMBL4513216, “Probing the Open Global Health Chemical Diversity Library for Multistage-Active Starting Points for Next-Generation Antimalarials” (ACS Infect Dis, 2020).

Structures are written as SMILES. In all, about 68,000 compounds went through this assay and about 2,700 (4%) showed an effect of 50% or more. The entries come from a sample that favours strong results as a whole.

The assay concerns Plasmodium berghei. In words: Screen against P. berghei liver stage (PbLuc), transformed with Luciferase, at 2uM. It is filed as functional, HepG2. The note with it: tested at 2 uM.
As to `CCOc1ccc(CN2C(=O)CC3(CCCC3)C2=O)nc1`, the INHIBITION worked out at -32.8%.

Regarding `N#Cc1ccc(OC2CCN(C(=O)c3ccccc3Cl)CC2)nc1`, the INHIBITION amounted to 54.47%.

On to `O=c1[nH]nc2c(S(=O)(=O)N3CCCCC3)cccn12`, for which the INHIBITION was 6.33%.

As for `CC(C)(C)c1n[nH]c(C2CN(C(=O)CCC3CC3)CCO2)n1` (stereo not drawn), the INHIBITION is 60.31%.

With `CCN(C(=O)CSc1ccc(C(F)(F)F)cn1)C1CC1`, the INHIBITION is listed as -69.56%.

On to `COc1cccc2c1N(C(=O)c1ccc(C)nc1)CCC2`, for which the INHIBITION was 0.79%.

Consider `O=C(COc1cccc(Cl)c1)N1CCOCC1c1ncon1` (stereo not drawn), for which the INHIBITION was -6.71%.

Regarding `O=C(c1cccc(F)c1)N1CC[C@H]2[C@H]1CCN2CC1CCOCC1`, the INHIBITION is 13.04%.

In the case of `COc1ccccc1N1CCN(C(=O)c2ccnc(N(C)C)c2)CC1`, the INHIBITION came out at 56.78%.

On to `O=C(NCC1(CO)CC1)c1ccccc1C(F)(F)F`, for which the INHIBITION came to -41.99%.

Regarding `CSCCNC(=O)C1CCC(=O)N(C2CCCC2)C1` (stereo not drawn), the INHIBITION is listed as 21.24%.

Regarding `Nc1nccnc1C1CN(C(=O)c2ccc3c(c2)OCO3)CCO1` (stereo not drawn), the INHIBITION is 50.32%.

As for `O=C(NC[C@H]1OC[C@@H]2CN(Cc3ccco3)CC[C@@H]21)c1cccnc1`, the INHIBITION stood at -36.8%.

As for `CC(C1CC1)N(C)C(=O)c1ccc(-n2ncc(C#N)c2N)cc1` (stereo not drawn), the INHIBITION is 26.2%.

With `COc1ccc(CN2CCC3(CC2)CCN(CC2CC2)C3=O)cc1`, the INHIBITION is recorded as -0.64%.

For `NC(=O)CCn1cc(CNCCCc2ccccc2O)c2ccccc21`, the INHIBITION was determined as 57.34%.

For the compound `CC(CO)Nc1ccc(-c2nc(Cc3ccc(F)cc3)no2)cn1` (stereo not drawn), the INHIBITION is reported as 57.75%.

Regarding `COc1ccc(Cl)cc1CN(C)CC(=O)Nc1ccnn1C(C)C1CC1` (stereo not drawn), the INHIBITION is -13.72%.

Turning to `Cn1cc(CN2CCCN(C(=O)c3ccc4ccccc4n3)CC2)cn1`, the INHIBITION was 30.05%.

`CN(Cc1ccc(Cl)c(Cl)c1)C(=O)CNC(N)=O`: the INHIBITION is given as 32.81%.

As to `Cc1ccc2nc(C(=O)N(C)[C@@H]3CC[C@@H](N4CCCC4)[C@@H]3O)cn2c1`, the INHIBITION is -18.64%.

Turning to `COCc1csc(NC(=O)NCc2ccsc2)n1`, the INHIBITION was found to be -21.99%.

In the case of `CC(C)c1nc(C2CCCN2c2cnc3ccccc3n2)no1` (stereo not drawn), the INHIBITION is given as 1.41%.

As to `c1cn2c(n1)CN(C1CCOCC1)CC(CN1CCCC1)C2` (stereo not drawn), the INHIBITION was 29.95%.

Take `Cc1cnc(N)c(C(=O)C2CCN(C(=O)c3cnc(C)cn3)CC2)c1`: the INHIBITION is 25.72%.

As to `O=C(CCc1cccs1)Nc1ccnn1C1CCS(=O)(=O)C1` (stereo not drawn), the INHIBITION is given as -28.15%.

In the case of `Cc1csc2c(N3CCNC(C(=O)Nc4ccc(F)cc4)C3)ncnc12` (stereo not drawn), the INHIBITION is recorded as -17.67%.

On to `Cc1cccc(OCCN2CCC(c3ccnn3CCO)CC2)c1`, for which the INHIBITION came to 7.13%.

Regarding `Cc1noc(C(C)C)c1C(=O)NCc1cccc(N(C)C)c1`, the INHIBITION is recorded as -57.97%.

Take `COc1ccc(CNC(C)c2cnn(C)c2)cc1OC1CCCC1` (stereo not drawn): the INHIBITION was found to be 51.76%.

Take `Cc1ccc(NC(=O)CNC(C)CN2CCOCC2)c(F)c1` (stereo not drawn): the INHIBITION came to 21.24%.

Turning to `CC(C)Nc1nnc(SCc2nnc(C(C)(C)C)o2)s1`, the INHIBITION is on record as 13.91%.

As to `CC(C(=O)NCCc1cccs1)N1CCC(n2ccnc2)CC1` (stereo not drawn), the INHIBITION was -22.69%.

Regarding `CC(C)(C)c1nc(CN2CCc3onc(-c4cccc(F)c4)c3C2)no1`, the INHIBITION was -7.68%.

For `COCCn1cc(C(=O)N2CCCC2c2cccc(C)c2)ccc1=O` (stereo not drawn), the INHIBITION stood at 9.5%.

In the case of `Cc1nc(NCc2ccccn2)c2c(n1)c(C)nn2C`, the INHIBITION came out at -40.15%.

Take `Brc1csc(CNCc2nnc3n2CCC3)c1`: the INHIBITION is on record as 26.81%.

For the compound `CCc1sc(-c2nnc(CNCCn3cc(C)cn3)o2)cc1C`, the INHIBITION is on record as 53.03%.

Consider `O=C(c1nc(=O)[nH][nH]1)N1CCCCCC1`, for which the INHIBITION worked out at 33.9%.

Take `COc1ccc(-n2ccc(CNCc3cccc(OC)c3)n2)cc1`: the INHIBITION is given as 28.75%.

As to `CCSCC(C)NCc1nncn1C1CCCCC1` (stereo not drawn), the INHIBITION was 37.3%.

As for `CNc1ncc(CN(C)C(=O)CCc2cc3n(n2)CCCNC3)cn1`, the INHIBITION is recorded as 20.76%.

On to `Cc1ccc(S(=O)(=O)Cc2noc([C@@H]3C[C@@H](O)CN3C)n2)cc1`, for which the INHIBITION is 32.59%.

Regarding `Cc1cc(C(F)(F)F)n2nc(C3CCCN3C3CCSCC3)cc2n1` (stereo not drawn), the INHIBITION was 36%.

Consider `Cn1cc(C(=O)Nc2ccc3c(c2)CN(C(=O)C2CC2)CC3)nn1`, for which the INHIBITION was 0%.

For the compound `NC(=O)c1ccc2c(c1)nc1n2CCN(Cc2cccnc2)C1`, the INHIBITION is given as 8.41%.

Turning to `Fc1cccc(-c2nc(CN3CCOC(Cn4cncn4)C3)co2)c1` (stereo not drawn), the INHIBITION is on record as 16.51%.

Turning to `CC(C)C(=O)N(C)Cc1nc(N2CCCC2)ncc1-c1ccncc1`, the INHIBITION is reported as -6.41%.

For the compound `CSCC(C)(O)CNC(=O)c1ccc(F)cc1Cl` (stereo not drawn), the INHIBITION was -29.65%.

As for `CCC(CC)C(=O)NCc1cn2cc(Br)ccc2n1`, the INHIBITION was -10.87%.

With `CN(C)Cc1cc(=O)n2c(n1)CN(C(=O)c1ccc[nH]1)CCC2`, the INHIBITION was -16.33%.

Consider `CC(C)CC(NC(=O)Nc1ccc(F)c(Cl)c1)C(=O)O` (stereo not drawn), for which the INHIBITION came to 56.54%.

Regarding `CC(C)CN1CC[C@@H]2[C@H](CC1)N(C(=O)c1ccccc1)CCS2(=O)=O`, the INHIBITION is recorded as -1.31%.
